The target in test [1] is Lysosomal acid glucosylceramidase (Homo sapiens) (UniProt P04062). Put plainly: Glucocerebrosidase-p2 (AID 348; in the data active = potency below about 10 µM; also: potency is read from the fitted curve at half-maximal effect). Particulars: purified GBA, blue fluorogenic substrate, 40 min. An outline of the steps:
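Normal human glucocerebrosidase (0.2 nM) with blue fluorogenic substrate (80 uM final) in citrate/phosphate pH 5.9 with 10mM sodium taurocholate, 0.01% tween-20; 40 min RT, NaOH/glycine stop; fluorescence Ex 365/Em 440; AC50 from a titration from 0.6 nM upwards.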

Test [2] can be described thus: AP1 Signaling Pathway (AID 357).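 Also: ME-180 reporter cells stimulated with EGF at its EC50 level; % is scaled to controls: 0 for no effect and ±100 for the full control effect.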 Particulars: ME-180 AP-1-bla reporter, EGF-induced, beta-lactamase ratio, 5 h; at 7.69 µM (top of the series) unless noted. An outline of the steps: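 AP-1-bla ME-180 cells, Opti-MEM + 0.5% dialyzed FBS, plated overnight 37 °C. Cpd titration + EC50 EGF, 5 h 37 °C. CCF4 2.5 h RT; ex 405, em 460/530 ratio → %activity, AC50.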
In test [3] the target is Cytochrome P450 1A2 (Homo sapiens) (UniProt P05177). Put plainly: p450-cyp1a2 (AID 410; calls by dose curve; also: potency is read from the fitted curve at half-maximal effect). Particulars: recombinant CYP1A2, luciferin-ME demethylation, luminescence; series mostly up to 11.4 µM. An outline of the steps: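 O-Demethylation of luciferin 6' methyl ether by human CYP1A2 is monitored as luciferase luminescence. Substrate sits at Km (100uM); enzyme is 20nM. Values are scaled to 57 uM furafylline as maximal inhibition.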

The nature of test [4]: NFAT Signaling Pathway (AID 444).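 Also: carbachol stimulus at about its EC50 of 1 µM final; % is scaled to controls: 0 for no effect and ±100 for the full control effect.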 The following applies: Jurkat NFAT-bla M1, carbachol, beta-lactamase ratio, 5 h; at 7.69 µM (top of the series) unless noted. In outline: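 Jurkat cells with NFAT-driven β-lactamase reporter and co-expressed M1 receptor, stimulated with carbachol (final 1 uM, ~EC50), compound titration, 5 h at 37 °C. CCF4 loaded 1 h at RT; 460/530 nm ratio gave %activity and AC50.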

The nature of test [5]: Stat Signaling Pathway (AID 446).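 Also: ME-180 cervical cancer cells given 40 pM IL-6 alongside compound; SIE-controlled beta-lactamase reporter measured as 460/530 nm FRET emission ratio; % is scaled to controls: 0 for no effect and ±100 for the full control effect.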 The following applies: ME-180 SIE beta-lactamase reporter, IL-6 stimulated, 5 h; at 7.69 µM (top of the series) unless noted. An outline of the steps: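 Normalization used AC90 stimulation (300 pM IL-6) and AC90 inhibition (125 nM pan-JAK inhibitor at 40 pM IL-6). The underlying signal is SIE-driven beta-lactamase in ME-180 cells after 5 h IL-6 exposure with compound.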

Test [6] has as its target Glucocorticoid receptor (Homo sapiens) (UniProt P04150). The experiment in a line: GR-GFP Redistribution (AID 450;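 active = compounds whose dose series gives a full or clear partial fitted curve of increased nuclear translocation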; also: potency is read from the fitted curve at half-maximal effect). Particulars: U2OS GR-GFP nuclear translocation, laser cytometry, 2 h.
Test [7] has the same target. Put plainly: GR-EFC Redistribution (AID 451; calls by dose curve; also: potency is read from the fitted curve at half-maximal effect). Particulars: CHO-K1 GR-EFC translocation, beta-gal luminescence, 2 h. An outline of the steps: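 CHO-K1 cells expressing nuclear EA and GR-ED fragments of b-gal; compounds titrated up to 46 uM final, 2 h at 37 C. GR nuclear translocation read as complemented b-gal luminescence after 1 h RT detection.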
Test [8] deals with Mitogen-activated protein kinase 10 (Mus musculus) (UniProt Q61831). The experiment in a line: JNK3 AlphaScreen Assay (AID 530).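 Also: kinase came from lysate of stimulated human HepG2 cells; signal reports phosphorylation of biotinylated GST-cJun 1-79 at Ser73 with 10 µM ATP; % is scaled to controls: 0 for no effect and ±100 for the full control effect.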 Particulars: JNK3 lysate, c-Jun phosphorylation; series mostly up to 57.1 µM. In outline:
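Activity was read by AlphaScreen after JNK3-containing HepG2 lysate (cytokine pre-activated) phosphorylated biotinylated GST-cJun with 10 uM ATP at room temperature. Phospho-Ser73 cJun antibody with Protein-A acceptor beads provided detection.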

Test [9] addresses 3',5'-cyclic-AMP phosphodiesterase 4B (Homo sapiens) (UniProt Q07343). Put plainly: qHTS Assay for Inhibitors of PDE-IV (AID 607; active = well fitted activation curve with a large enough effect in the main read-out, with a control signal flat, not every such curve was filed as active; also: % of control where 0% means no effect). Particulars: HEK293 ACTOne CNG channel cells, membrane potential fluorescence; series mostly up to 22.9 µM. An outline of the steps: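 HEK293 ACTOne cells with CNG channel (1000/well), endogenous PDE4; membrane potential dye, compounds up to 22.9 uM final. Fluorescence Ex 535/Em 590; RO 20-1724 (100 uM final) as reference.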
A general note: qHTS replaces the single test concentration by a dilution series.

Test [10] has as its target Cytochrome P450 2C19 (Homo sapiens) (UniProt P33261). Put plainly: qHTS Assay for Inhibitors and Substrates of Cytochrome P450 2C19 (AID 899; active = well fitted curve in the direction sought with a large enough effect; an effect the other way counts as inactive or inconclusive; also: nearly all actives have a fitted effect of over 60% in size; also: potency is read from the fitted curve at half-maximal effect). Particulars: recombinant CYP2C19, luciferin-H EGE luminescence; series mostly up to 11.4 µM. In outline: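 Signal comes from luciferase acting on luciferin released by CYP2C19-mediated hydroxylation of Luciferin-H EGE, 10uM (KM). Assay mix: 5nM enzyme, 50mM KPO4; 60 min at 37C with NADPH regeneration. Data normalized against 57uM ketoconazole.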

Test [11] is described as follows: qHTS Assay for Identification of Small Molecule Agonists for Hypoxia Response Element Signaling Pathway (AID 914; active = well fitted activation curve with a large enough effect in the signal ratio, with a control signal flat, not every such curve was filed as active; the % refers to the signal ratio; also: % of control where 0% means no effect). The following applies: ME-180 (cervical carcinoma) HRE-bla reporter, beta-lactamase ratio, CoCl2, 17 h; active compounds read high. An outline of the steps: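 Read-out: CCF4 FRET ratio of 460nm to 530nm emission (excitation 405nm) after 2.5 hours at room temperature, taken from HRE-bla ME-180 cells that had been exposed to compound and EC50 CoCl2 for 17 hours.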

For test [12], the target named is Cytochrome P450 2D6 (Homo sapiens) (UniProt P10635). The experiment in a line: qHTS Assay for Inhibitors and Substrates of Cytochrome P450 2D6 (AID 891; active = well fitted curve in the direction sought with a large enough effect; an effect the other way counts as inactive or inconclusive;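 also: luciferin methyl ether substrate demethylated by CYP2D6 with NADPH regeneration; % is scaled to controls: 0 for no effect and ±100 for the full control effect; nearly all actives have a fitted effect of over 60% in size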). Particulars: recombinant CYP2D6, luciferin-ME EGE luminescence; series mostly up to 11.4 µM. In outline: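 Luminescent read-out of luciferin formed by 5 nM human CYP2D6 demethylating 30 uM Luciferin-ME EGE (Km level) over 60 min at room temperature after NADPH regeneration addition. Data normalized to full inhibition by 1.43 uM quinidine.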

Test [13] concerns the target Cytochrome P450 2C9 (Homo sapiens) (UniProt P11712). The experiment in a line: qHTS Assay for Inhibitors and Substrates of Cytochrome P450 2C9 (AID 883; active = well fitted curve in the direction sought with a large enough effect; an effect the other way counts as inactive or inconclusive; also: % is scaled to controls: 0 for no effect and ±100 for the full control effect; nearly all actives have a fitted effect of over 60% in size). Particulars: recombinant CYP2C9, luciferin-H luminescence, 60 min; series mostly up to 57.1 µM. An outline of the steps:
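Signal: luciferase luminescence reporting luciferin produced by CYP2C9. Conditions: 10nM enzyme, Luciferin-H 100uM at KM, 25mM KPO4, 37C, 60 min NADPH-driven reaction. Reference: 57uM sulphaphenazole as 100% inhibition.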

Test [14] concerns the target Cytochrome P450 3A4 (Homo sapiens) (UniProt P08684). The experiment in a line: qHTS Assay for Inhibitors and Substrates of Cytochrome P450 3A4 (AID 884; active = well fitted curve in the direction sought with a large enough effect; an effect the other way counts as inactive or inconclusive; also: potency is read from the fitted curve at half-maximal effect; nearly all actives have a fitted effect of over 50% in size). The following applies: recombinant CYP3A4, Luciferin-PPXE luminescence; series mostly up to 57.1 µM. An outline of the steps:
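Luminescent readout of luciferin produced by CYP3A4 (20 nM) dealkylation of Luciferin-PPXE, 25 uM (its KM). NADPH-driven reaction ran 60 min at RT after 10 min compound preincubation; data scaled to 57 uM ketoconazole as 100% inhibition.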

The target is the same in test [15]. The experiment in a line: qHTS Assay for Activators of Cytochrome P450 3A4 (AID 885; active = well fitted curve in the direction sought with a large enough effect; an effect the other way counts as inactive or inconclusive; also: nearly all actives have a fitted effect of over 65% in size). Particulars: recombinant CYP3A4, Luciferin-PPXE luminescence, 60 min; series mostly up to 57.1 µM. In outline: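 Human CYP3A4 dealkylates Luciferin-PPXE to luciferin, which luciferase detection converts to light. Substrate was at its KM (25uM), buffer 200mM KPO4, reaction 60 min at RT.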

Unmarked numbers belong to inactive results. Records with an inconclusive call do not appear. The source made the active and inactive calls. Unless noted, calls follow the shape of the dose curve; as a rule, active = well fitted curve in either direction with a large enough effect (not every such curve was filed as active); inconclusive = small, poorly fitted or top-dose-only effect, or another doubt; inactive = flat fitted curve, though single readings scatter.

Chain of Lysosomal acid glucosylceramidase (Homo sapiens) (P04062 whole entry, looked up): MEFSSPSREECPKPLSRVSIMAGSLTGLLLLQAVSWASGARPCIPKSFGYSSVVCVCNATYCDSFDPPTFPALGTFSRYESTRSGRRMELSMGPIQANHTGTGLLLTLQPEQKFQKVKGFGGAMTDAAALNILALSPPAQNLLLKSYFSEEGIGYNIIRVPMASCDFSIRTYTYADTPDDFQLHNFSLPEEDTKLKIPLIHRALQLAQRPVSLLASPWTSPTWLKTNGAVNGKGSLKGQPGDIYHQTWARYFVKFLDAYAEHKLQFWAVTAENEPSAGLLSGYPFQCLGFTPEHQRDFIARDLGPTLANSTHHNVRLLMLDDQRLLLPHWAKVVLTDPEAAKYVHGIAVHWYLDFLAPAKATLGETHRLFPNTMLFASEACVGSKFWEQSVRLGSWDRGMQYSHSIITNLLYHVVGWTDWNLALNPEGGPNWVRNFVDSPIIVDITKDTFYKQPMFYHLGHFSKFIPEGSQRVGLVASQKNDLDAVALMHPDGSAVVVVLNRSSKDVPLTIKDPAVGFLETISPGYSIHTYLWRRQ
Chain of Glucocorticoid receptor (Homo sapiens) (P04150 whole entry, looked up, the tested form may be a part): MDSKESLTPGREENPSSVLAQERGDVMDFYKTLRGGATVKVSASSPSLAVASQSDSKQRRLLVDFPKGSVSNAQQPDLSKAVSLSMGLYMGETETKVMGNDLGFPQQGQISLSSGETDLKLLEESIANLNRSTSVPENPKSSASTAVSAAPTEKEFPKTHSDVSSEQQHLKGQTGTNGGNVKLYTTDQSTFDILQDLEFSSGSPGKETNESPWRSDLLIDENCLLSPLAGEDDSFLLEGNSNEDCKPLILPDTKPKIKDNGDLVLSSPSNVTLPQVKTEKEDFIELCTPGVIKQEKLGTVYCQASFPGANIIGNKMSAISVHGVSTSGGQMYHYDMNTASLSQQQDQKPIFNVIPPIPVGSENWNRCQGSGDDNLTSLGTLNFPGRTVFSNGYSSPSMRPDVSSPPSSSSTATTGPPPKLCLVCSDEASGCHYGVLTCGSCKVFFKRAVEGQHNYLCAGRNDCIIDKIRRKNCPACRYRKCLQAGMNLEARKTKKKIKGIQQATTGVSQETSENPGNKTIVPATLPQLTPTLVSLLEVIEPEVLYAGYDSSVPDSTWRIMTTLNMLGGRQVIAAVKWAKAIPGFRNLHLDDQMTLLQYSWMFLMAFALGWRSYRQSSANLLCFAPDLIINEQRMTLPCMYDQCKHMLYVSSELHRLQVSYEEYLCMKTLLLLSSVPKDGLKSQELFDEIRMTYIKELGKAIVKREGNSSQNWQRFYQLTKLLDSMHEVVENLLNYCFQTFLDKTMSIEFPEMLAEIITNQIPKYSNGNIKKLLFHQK
Chain of Cytochrome P450 2C19 (Homo sapiens) (P33261 whole entry, looked up): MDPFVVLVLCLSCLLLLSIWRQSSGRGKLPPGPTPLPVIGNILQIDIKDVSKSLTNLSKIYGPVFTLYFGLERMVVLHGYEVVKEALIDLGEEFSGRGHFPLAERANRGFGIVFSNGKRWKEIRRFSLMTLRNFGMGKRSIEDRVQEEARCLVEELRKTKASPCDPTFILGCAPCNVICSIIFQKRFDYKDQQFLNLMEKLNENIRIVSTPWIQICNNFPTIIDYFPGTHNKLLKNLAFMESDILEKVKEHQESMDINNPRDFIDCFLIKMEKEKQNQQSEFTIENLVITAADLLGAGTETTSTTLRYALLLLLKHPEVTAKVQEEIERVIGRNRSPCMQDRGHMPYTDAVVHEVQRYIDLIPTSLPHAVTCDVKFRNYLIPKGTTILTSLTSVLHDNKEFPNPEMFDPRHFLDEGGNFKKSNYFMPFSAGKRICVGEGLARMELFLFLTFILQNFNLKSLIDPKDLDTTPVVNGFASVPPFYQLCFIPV
Chain of 3',5'-cyclic-AMP phosphodiesterase 4B (Homo sapiens) (Q07343 whole entry, looked up): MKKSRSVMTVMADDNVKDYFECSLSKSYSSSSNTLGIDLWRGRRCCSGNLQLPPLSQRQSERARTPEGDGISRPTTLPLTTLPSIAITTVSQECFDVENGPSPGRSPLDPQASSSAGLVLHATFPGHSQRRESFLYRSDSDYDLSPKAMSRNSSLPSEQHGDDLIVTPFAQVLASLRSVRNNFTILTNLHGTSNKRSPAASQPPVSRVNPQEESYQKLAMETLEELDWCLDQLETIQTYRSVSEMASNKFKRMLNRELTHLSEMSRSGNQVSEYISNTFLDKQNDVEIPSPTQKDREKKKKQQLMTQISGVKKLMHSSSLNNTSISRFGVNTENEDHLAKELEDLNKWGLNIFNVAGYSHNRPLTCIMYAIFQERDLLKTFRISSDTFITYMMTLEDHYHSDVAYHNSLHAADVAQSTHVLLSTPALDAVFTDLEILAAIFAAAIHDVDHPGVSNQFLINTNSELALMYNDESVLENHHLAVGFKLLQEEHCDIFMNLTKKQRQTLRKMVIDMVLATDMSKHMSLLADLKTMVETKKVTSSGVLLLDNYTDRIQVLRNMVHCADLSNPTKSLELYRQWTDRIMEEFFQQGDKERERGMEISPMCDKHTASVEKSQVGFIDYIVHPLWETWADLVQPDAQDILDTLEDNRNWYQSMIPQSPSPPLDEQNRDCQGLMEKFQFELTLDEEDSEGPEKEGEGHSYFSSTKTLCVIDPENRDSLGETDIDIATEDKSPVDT
Chain of Cytochrome P450 1A2 (Homo sapiens) (P05177 whole entry, looked up): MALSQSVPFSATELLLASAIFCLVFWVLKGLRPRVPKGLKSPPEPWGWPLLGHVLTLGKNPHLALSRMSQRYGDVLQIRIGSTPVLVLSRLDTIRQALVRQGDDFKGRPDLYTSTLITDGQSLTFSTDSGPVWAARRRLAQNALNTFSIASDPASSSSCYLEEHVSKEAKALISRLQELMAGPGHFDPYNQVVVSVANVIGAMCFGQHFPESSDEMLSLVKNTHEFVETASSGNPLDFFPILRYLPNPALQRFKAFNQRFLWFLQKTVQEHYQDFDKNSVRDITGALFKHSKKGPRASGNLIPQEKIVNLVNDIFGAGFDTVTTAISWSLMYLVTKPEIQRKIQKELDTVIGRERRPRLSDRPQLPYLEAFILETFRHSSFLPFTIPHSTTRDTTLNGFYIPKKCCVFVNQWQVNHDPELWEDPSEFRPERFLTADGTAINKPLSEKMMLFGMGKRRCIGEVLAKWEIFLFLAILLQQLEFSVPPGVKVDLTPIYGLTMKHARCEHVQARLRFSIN
Chain of Cytochrome P450 3A4 (Homo sapiens) (P08684 whole entry, looked up): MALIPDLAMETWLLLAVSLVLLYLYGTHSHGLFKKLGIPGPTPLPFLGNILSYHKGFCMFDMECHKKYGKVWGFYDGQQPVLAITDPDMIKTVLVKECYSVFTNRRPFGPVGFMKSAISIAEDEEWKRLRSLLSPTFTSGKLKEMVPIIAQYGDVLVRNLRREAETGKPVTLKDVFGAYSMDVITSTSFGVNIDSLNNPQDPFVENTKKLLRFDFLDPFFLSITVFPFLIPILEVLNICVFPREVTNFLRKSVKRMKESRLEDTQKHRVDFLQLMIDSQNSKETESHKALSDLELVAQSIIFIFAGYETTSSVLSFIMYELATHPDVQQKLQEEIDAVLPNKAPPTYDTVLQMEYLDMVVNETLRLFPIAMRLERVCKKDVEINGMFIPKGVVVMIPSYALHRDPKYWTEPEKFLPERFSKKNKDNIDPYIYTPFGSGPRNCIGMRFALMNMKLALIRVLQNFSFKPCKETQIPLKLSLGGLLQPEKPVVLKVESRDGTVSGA
Chain of Cytochrome P450 2C9 (Homo sapiens) (P11712 whole entry, looked up): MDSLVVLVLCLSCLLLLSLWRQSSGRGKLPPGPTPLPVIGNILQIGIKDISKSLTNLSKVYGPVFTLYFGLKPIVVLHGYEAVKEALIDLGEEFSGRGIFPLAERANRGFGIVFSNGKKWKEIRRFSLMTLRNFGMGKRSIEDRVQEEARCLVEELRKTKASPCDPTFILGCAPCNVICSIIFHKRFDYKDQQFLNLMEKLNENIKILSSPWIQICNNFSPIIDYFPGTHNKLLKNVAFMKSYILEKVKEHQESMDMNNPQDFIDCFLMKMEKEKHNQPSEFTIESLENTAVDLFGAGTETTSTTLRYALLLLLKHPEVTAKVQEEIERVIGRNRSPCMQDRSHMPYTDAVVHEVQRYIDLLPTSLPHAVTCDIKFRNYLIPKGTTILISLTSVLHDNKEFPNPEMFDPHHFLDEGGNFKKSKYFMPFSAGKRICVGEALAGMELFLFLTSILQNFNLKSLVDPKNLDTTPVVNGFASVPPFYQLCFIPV
Chain of Cytochrome P450 2D6 (Homo sapiens) (P10635 whole entry, looked up): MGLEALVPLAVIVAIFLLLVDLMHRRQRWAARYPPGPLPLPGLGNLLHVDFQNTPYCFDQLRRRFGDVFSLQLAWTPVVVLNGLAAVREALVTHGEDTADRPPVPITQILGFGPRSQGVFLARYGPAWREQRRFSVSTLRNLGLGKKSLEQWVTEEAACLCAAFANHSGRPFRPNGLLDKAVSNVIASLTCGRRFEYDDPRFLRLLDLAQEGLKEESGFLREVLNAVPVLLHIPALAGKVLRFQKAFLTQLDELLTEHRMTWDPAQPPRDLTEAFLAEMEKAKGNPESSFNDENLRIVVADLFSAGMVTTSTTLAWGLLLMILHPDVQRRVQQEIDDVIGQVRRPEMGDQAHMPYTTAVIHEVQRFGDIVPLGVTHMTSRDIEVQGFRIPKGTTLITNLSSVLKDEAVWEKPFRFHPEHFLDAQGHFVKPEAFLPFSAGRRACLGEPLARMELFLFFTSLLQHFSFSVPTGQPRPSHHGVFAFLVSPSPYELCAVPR

For `COc1ccc(C(=O)O[C@H]2CC[C@@]3(C)[C@H]4CC[C@H]5[C@]3(C[C@]3(O)[C@H]6CN7C[C@H](C)CC[C@H]7[C@](C)(O)[C@]6(O)[C@H](O)C[C@]53O)O[C@]24O)cc1OC`, the Potency in test [1] is > 11.4 µM; in [6], > 46 µM; in test [7] it was > 9.22 µM. For the same compound, the activity change, negative = inhibition in [2] is 1.14%; in test [3], -20.9% [at 2.29 µM]; in [4] it was -1.26%; in [8], -0.646% [at 11.4 µM]. The activity, negative = inhibition in test [5] is -2.58%. In [9], the compound was called inactive. Besides, in test [10], the Potency result is “inactive”.

Consider `Nc1nnnn1CCO`, for which the Potency in [1] is > 11.4 µM; in [3], 6.31 µM (active); in test [6], > 46 µM; in [7] it was > 9.22 µM. The activity change, negative = inhibition in test [2] is 7.2%; in test [4], 8%; in [8] it was 3.27% [at 11.4 µM]. Moreover, the activity, negative = inhibition in test [5] is 12%. In test [9], the call was inactive. Further, the activation in [11] was 12.2%.

As to `COc1cc(CCN)c(OC)c(OC)c1`, the Potency is > 11.4 µM in test [1], 3.16 µM (active) in test [3], > 46 µM in test [6] and > 9.22 µM in test [7]. Also, the activity change, negative = inhibition in test [2] was 7.8%; in test [4] it was -9.45%; in test [8] it was 4.46% [at 11.4 µM]. The activity, negative = inhibition in [5] was -3.83%. Moreover, the outcome in test [9] was inactive.

Turning to `Nc1nc(N)c(N=Nc2ccc([As](=O)(O)O)cc2)c(=O)[nH]1`, the Potency is > 11.4 µM in [1], > 46 µM in test [6] and > 9.22 µM in [7]. The activity change, negative = inhibition was 6.48% in test [2], -14.9% [at 2.29 µM] in test [3] and 5.43% in [4]. Moreover, in [5], the activity, negative = inhibition was 0.893%. Besides, the compound was classed as inactive in test [9].

In the case of `CC(C)c1ccc(C(O)(C(=O)O)c2ccc(C(C)C)cc2)cc1`, the Potency in test [1] is > 11.4 µM; in [6], > 46 µM; in [7], > 9.22 µM. Besides, the activity change, negative = inhibition in [2] is 2.63%; in [4], -9.63%; in test [8] it was 5.33% [at 11.4 µM]. Further, the Potency result in [3] and in [12] was “inactive” each time. The activity, negative = inhibition in test [5] was 4.5%. In addition, the compound was classed as inactive in [9].

For `C[C@@H](Cc1ccc(Cl)cc1Cl)NO`, the Potency was > 11.4 µM in test [1], 0.251 µM (active) in test [3], > 46 µM in [6] and > 9.22 µM in [7]. Also, the activity change, negative = inhibition in test [2] is 3.86%; in [4], -11.6%; in test [8] it was 2.58% [at 11.4 µM]. In addition, the activity, negative = inhibition in test [5] is -0.402%. For the same compound, the compound was called inactive in [9].

On to `Cc1cc[c]([Sb]2[O][C@H]([C@H](O)[C@H](O)C(=O)O)[C@@H](CO)[O]2)cc1`, for which the Potency in test [1] is > 11.4 µM; in test [6], > 46 µM; in test [7] it was > 9.22 µM. Also, the values for the activity change, negative = inhibition in [2], in test [4] and in [8] were 0.9%, -5.69% and 0.865% [at 11.4 µM], respectively. In addition, the Potency entry in test [3] was “inactive”. In addition, the activity, negative = inhibition in [5] is 4.3%. Moreover, in [9], the call was inactive.

On to `CN(C)CCCc1cccnc1`, for which the Potency in [1] is > 11.4 µM; in test [6] it was > 46 µM; in test [7], > 9.22 µM. In addition, the activity change, negative = inhibition in test [2] is 3.48%; in test [3], -10.2% [at 2.29 µM]; in test [4], 16.7%; in test [8], 3.96% [at 11.4 µM]. Further, the activity, negative = inhibition in test [5] was -4.3%. Also, the outcome in test [9] was inactive.

`N#CCCCC[N+]12CN3CN(CN(C3)C1)C2`: the Potency in [1] is > 11.4 µM; in [6], > 46 µM; in [7], > 9.22 µM. Moreover, the activity change, negative = inhibition in test [2] is 12.8%; in test [3], 15% [at 2.29 µM]; in test [4], 5.06%; in [8] it was 0.429% [at 11.4 µM]. Also, in test [5], the activity, negative = inhibition was -17.9%. Besides, the result in test [9] was inactive.

As for `Cc1ccc(OP(=O)(Oc2ccc(C)cc2)N2C=Cc3ccccc3[C@H]2C#N)cc1`, the Potency in test [1] was > 11.4 µM; in test [3] it was 3.98 µM (active); in test [6], > 46 µM; in test [7] it was > 9.22 µM; in [14], 2.51 µM (active); in [10], 2.51 µM (active). Moreover, the activity change, negative = inhibition in test [2] is 0.753%; in test [4] it was -17.9%; in test [8], 7.39% [at 11.4 µM]; in [13], 45.9% [at 11.4 µM]. Besides, the activity, negative = inhibition in test [5] is -13.5%. Moreover, the outcome in [9] was inactive. For the same compound, the activity change, positive = activation in test [15] was -91.2% [at 11.4 µM].

`CC(C)C(=O)CP(=O)(O)O`: the results for the Potency in test [1], in [6] and in test [7] were > 11.4 µM, > 46 µM and > 9.22 µM, respectively. In addition, the activity change, negative = inhibition in test [2] was 10.1%; in test [4], 7.02%; in test [8], 3.33% [at 11.4 µM]. Moreover, in test [3], the Potency entry was “inactive”. Besides, the activity, negative = inhibition in test [5] was 5.14%. Also, the compound was called inactive in test [9].

`O=[As](O)(O)c1ccc2nc3cc([As](=O)(O)O)ccc3nc2c1`: the Potency in test [1] is > 11.4 µM; in test [6], > 46 µM; in test [7], > 9.22 µM. Besides, the figures for the activity change, negative = inhibition in [2] and in test [4] were 0.372% and 20.7%, respectively. The Potency result in [3] and in test [10] was “inactive” each time. The activity, negative = inhibition in [5] is -4.42%. Moreover, the compound was called inactive in test [9].

The record behind these values is PubChem BioAssay (NCATS).
